# Hit rate of the full screen: of about 13,000 compounds, about 3,200 (25%) showed an effect of 50% or more. Some of the results follow.
# Tested on: P. falciparum stage V gametocytes
# Set-up: BacTiter-Glo ATP luminescence viability of purified stage V gametocytes in 384-well plates, per cent inhibition versus DMSO
# Conditions: 48 h, 5 µM; inhibitor
row,SMILES,% Inhibition [%]
1,COc1cc(OC)c2c(c1Cl)O[C@]1(C2=O)C(=O)C(Cc2ccccc2)(Cc2ccccc2)C(=O)C[C@H]1C [TCMDC-131804],9.09
2,CCCCCCNC(=O)C1Cc2c([nH]c3ccc(F)cc23)C2(CCN(Cc3ccccc3)CC2)N1 (stereo not shown) [TCMDC-141303],21.59
3,Nc1nc(N)c2c(ccc3c2ccn3Cc2ccc(OCc3ccccc3)cc2)n1 [TCMDC-137336],29.32
4,COC(=O)c1ccc2c(c1)nc(Nc1cccc(F)c1)n2CC(O)c1ccccn1 (stereo not drawn) [TCMDC-138586],-5.24
5,N=C(N)NCCN(Cc1ccccc1)c1ccccc1 [TCMDC-131837],26.01
6,Nc1nccc(-c2ccc3c(/C=C/c4ccccc4)cnc(N)c3c2)n1 [TCMDC-136382],-22.89
7,Cc1ccc(-c2nc3ccc(C(=O)NC4CCC(N5CCCc6ccc(C#N)cc6C5)CC4)cc3[nH]2)cc1 (stereo not shown) [TCMDC-133551],-1.563
8,CCN(CC)CCCN(C(=O)Nc1ccc(C#N)cc1)c1nc(-c2ccc(F)cc2)cs1 [TCMDC-136664],-0.5138
9,O=c1c2ccccc2[nH]c2nc3ccccc3c(Nc3ccccc3)c12 [TCMDC-141996],28.3
10,O=C(CN1CCC(NCc2cnc(-c3ccc(Cl)cc3)[nH]2)CC1)N1CCc2ccccc21 [TCMDC-138589],28.41
11,O=C(Cn1c(CCc2cccc(F)c2F)nc(=O)c2ccccc21)N(Cc1ccc(-c2ccc(C(F)(F)F)cc2)cc1)C1CCN(C2CCSCC2)CC1 [TCMDC-136609],103.4
12,CC1(C)N=C(N)N=C(N)N1OCCc1cccc2ccccc12 [TCMDC-131663],2.124
13,COc1ccc(Nc2nc(NCc3cccnc3)cc(-c3ccc(OC)cc3)n2)cc1 [TCMDC-133467],9.957
14,COc1ccc(CNCCc2cccs2)cc1-c1cccc(S(=O)(=O)NCCN2CCCC2)c1 [TCMDC-132479],91.1
15,O=C1c2ccccc2-n2c1nc1ccccc1c2=O [TCMDC-125859],-11.25
16,CCc1cn(CCc2ccccc2)c2ccc(C(=O)N[C@@H](Cc3ccccc3)[C@H](O)CNC(C)(C)CCCC(C)C)cc12 [TCMDC-135282],76.37
17,O=C(C=Cc1ccc(Cl)c(Cl)c1)NCCCCCN1CCCC(CCCNC(=O)c2sc3ccccc3c2Cl)C1 (stereo not shown) [TCMDC-139579],100.9
18,CCCC[C@H](NC(=O)OC(C)(C)C)C(=O)Nc1ccc(Cc2ccc(NC(=O)[C@H](CCCC)NC(=O)OC(C)(C)C)cc2)cc1 [TCMDC-131870],-71.66
19,CCCOc1cc(OCCC)cc(-c2cc(=O)c3ccccc3[nH]2)c1 [TCMDC-138943],63.29

# Source: article PMC4552634, “A New Set of Chemical Starting Points with Plasmodium falciparum Transmission-Blocking Potential for Antimalarial Drug Discovery” (PLoS ONE, 2015)
